Measurements as given in PubChem BioAssay (EPA / NIEHS).
Results filed as inconclusive are left out. The source made the active and inactive calls. Rule for the calls: active = hit-call score of the fitted dose curve at least 0.9, where 1 is the maximum; inconclusive = response in the unintended direction; inactive = score below 0.9.

Columns and labels:
[1] = target: guinea pig Bradykinin Receptor B2 (BK2), BDKRB2 (gene 100135486) (UniProt O70526); experiment: NVS_GPCR_gBK2: NovaScreen (NVS) G Protein-Coupled Receptor Assay for guinea pig Bradykinin Receptor B2 (BK2) (AID 2283292)
Sequence of guinea pig Bradykinin Receptor B2 (BK2), BDKRB2 (gene 100135486) (O70526 whole entry, looked up): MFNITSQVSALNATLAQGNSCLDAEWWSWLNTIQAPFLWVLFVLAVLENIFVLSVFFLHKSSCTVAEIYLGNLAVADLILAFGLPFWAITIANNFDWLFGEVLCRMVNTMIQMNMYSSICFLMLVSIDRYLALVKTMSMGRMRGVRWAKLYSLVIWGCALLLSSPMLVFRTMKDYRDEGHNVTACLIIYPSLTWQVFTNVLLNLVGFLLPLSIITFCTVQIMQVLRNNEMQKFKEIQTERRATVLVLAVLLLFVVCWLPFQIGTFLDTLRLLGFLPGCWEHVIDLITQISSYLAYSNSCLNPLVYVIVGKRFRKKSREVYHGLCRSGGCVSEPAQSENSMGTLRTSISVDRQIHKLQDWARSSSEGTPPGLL
In short: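 Guinea pig ileum membrane preparation incubated 1 h with radioligand and test chemical; bound counts measured after filtration. Primary duplicate screening at 25 uM, then singleton concentration series with a 50 uM top dose; DMSO as baseline.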

[2] = target: mouse Cholecystokinin, CCK2 Receptor (CCKB), Cckbr (gene 12426) (UniProt P56481); experiment: NVS_GPCR_mCKKBCentral: NovaScreen (NVS) G Protein-Coupled Receptor Assay for mouse Cholecystokinin, CCK2 Receptor (CCKB) (AID 2283293)
Sequence of mouse Cholecystokinin, CCK2 Receptor (CCKB), Cckbr (gene 12426) (P56481 whole entry, looked up): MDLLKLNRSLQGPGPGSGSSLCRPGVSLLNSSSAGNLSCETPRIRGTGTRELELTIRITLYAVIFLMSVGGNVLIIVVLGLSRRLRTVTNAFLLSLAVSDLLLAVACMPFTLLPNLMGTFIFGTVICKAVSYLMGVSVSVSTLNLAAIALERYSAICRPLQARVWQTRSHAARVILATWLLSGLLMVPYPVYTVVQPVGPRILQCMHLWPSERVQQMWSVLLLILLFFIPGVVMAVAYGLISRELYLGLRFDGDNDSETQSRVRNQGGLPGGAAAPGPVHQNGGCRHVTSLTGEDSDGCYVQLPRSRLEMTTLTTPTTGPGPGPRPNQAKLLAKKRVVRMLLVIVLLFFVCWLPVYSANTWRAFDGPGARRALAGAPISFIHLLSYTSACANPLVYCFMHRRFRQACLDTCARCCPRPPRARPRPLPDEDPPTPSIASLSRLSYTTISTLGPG
In short: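 Mouse forebrain membrane preparation incubated 2 h with chemical and radioligand; bound radioactivity counted after filtration. Single-concentration duplicate screen at 25 uM, then concentration series to 50 uM max for hits, DMSO as baseline.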

[3] = target: rat Adrenergic, Alpha 1A Receptor (Adra1A), Adra1a (gene 29412) (UniProt P43140); experiment: NVS_GPCR_rAdra1A: NovaScreen (NVS) G Protein-Coupled Receptor Assay for rat Adrenergic, Alpha 1A Receptor (Adra1A) (AID 2283296)
Sequence of rat Adrenergic, Alpha 1A Receptor (Adra1A), Adra1a (gene 29412) (P43140 whole entry, looked up): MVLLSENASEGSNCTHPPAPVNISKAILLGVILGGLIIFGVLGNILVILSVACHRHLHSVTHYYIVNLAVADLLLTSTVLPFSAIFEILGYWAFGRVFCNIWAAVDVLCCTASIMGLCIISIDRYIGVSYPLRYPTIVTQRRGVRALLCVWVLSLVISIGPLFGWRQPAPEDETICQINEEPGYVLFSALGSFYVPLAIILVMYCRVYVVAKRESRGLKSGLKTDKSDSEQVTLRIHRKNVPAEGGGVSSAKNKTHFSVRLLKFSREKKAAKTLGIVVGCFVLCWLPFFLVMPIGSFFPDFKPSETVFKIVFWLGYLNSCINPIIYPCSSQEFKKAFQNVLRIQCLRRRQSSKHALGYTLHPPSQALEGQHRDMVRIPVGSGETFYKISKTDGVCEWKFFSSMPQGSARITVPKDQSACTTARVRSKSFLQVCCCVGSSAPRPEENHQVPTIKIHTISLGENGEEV
In short: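 Filter radiodetection after 1 h competitive binding on CEC-pretreated rat cortical membranes. Duplicate single-point screening at 25 uM; active chemicals retested across concentration series.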

[4] = target: rat Histamine Receptor (H3), Hrh3 (gene 85268) (UniProt Q9QYN8); experiment: NVS_GPCR_rH3: NovaScreen (NVS) G Protein-Coupled Receptor Assay for rat Histamine Receptor (H3) (AID 2283303)
Sequence of rat Histamine Receptor (H3), Hrh3 (gene 85268) (Q9QYN8 whole entry, looked up): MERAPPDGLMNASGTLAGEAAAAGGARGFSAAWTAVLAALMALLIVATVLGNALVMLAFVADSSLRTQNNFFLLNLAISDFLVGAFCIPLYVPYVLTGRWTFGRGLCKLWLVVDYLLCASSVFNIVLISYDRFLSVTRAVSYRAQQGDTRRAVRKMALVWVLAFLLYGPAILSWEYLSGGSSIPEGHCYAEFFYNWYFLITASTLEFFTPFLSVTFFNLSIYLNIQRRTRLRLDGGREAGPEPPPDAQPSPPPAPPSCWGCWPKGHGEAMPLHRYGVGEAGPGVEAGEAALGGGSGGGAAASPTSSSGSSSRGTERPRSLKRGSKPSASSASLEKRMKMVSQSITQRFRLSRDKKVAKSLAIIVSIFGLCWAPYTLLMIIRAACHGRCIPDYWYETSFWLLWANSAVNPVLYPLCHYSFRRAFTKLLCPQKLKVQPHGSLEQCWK
In short: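 Filter-binding radioligand competition on rat forebrain membranes, 1 h incubation; compounds screened at 25 µM in duplicate and followed in concentration series to 50 µM, loss of bound signal vs DMSO.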

Structure (SMILES): Cc1oc(-c2ccccc2)nc1CCOc1ccc(C[C@H](Nc2ccccc2C(=O)c2ccccc2)C(=O)O)cc1
- outcome [1]: inactive
- AC50 [2]: 46 µM (active)

Structure (SMILES): CCCCCCCCC(=O)O
- outcome [1]: inactive

Structure (SMILES): CCN(CC)CCNc1ccc(CNC=O)c2sc3ccc(OC)cc3c(=O)c12
- AC50 [3]: 18.9 µM (active)

Structure (SMILES): CC(=O)NC1(c2cccc(F)c2)CCN(CC[C@@]2(c3ccc(Cl)c(Cl)c3)CN(c3ccccc3)C(=O)CO2)CC1
- AC50 [3]: 34.8 µM (active)

Structure (SMILES): CN1CCC[C@H]1c1cccnc1
- AC50 [4]: 25 µM (active)

Structure (SMILES): CCCCCCCC(=O)O
- outcome [4]: inactive
